Assay [1] in a line: compounds altering viability of human ES cells (AID 493140; call rule not given here;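 also: cells exposed to compounds for four days before counting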). Conditions: human embryonic stem cell survival screen; stronger effect = higher value.
A short description of assay [2]: liver-stage malaria parasite load reduction – cell-based, known kinase inhibitor set, luminescence, hepatoma host viability (AID 624392; call rule not given here;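 also: infected cells incubated roughly two days before readout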). Conditions: Plasmodium liver stage in hepatoma cells, luciferase luminescence, concentration not given here; liver cell % of control: measured here: host liver cell viability; parasite % of control: stronger effect = lower value.
Assay [3] can be described thus: viability loss in pontine glioma line – cell-based, SU-DIPG-XXV, MIPE5.0, CellTiter-Glo, qHTS, dose response (AID 1347065; cut-off not given, nearly all actives have AC50 up to about 26 µM;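 also: cells exposed to compound for 48 hours before ATP readout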). Particulars: CellTiter-Glo ATP luminescence. Background: Cellular ATP, detected with luciferase, serves as a proxy for viable cell number.
A short description of assay [4]: viability loss in pontine glioma line – cell-based, SU-DIPG-XVII, MIPE5.0, CellTiter-Glo, qHTS, dose response (AID 1347060; cut-off not given, nearly all actives have AC50 up to about 26 µM;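 as to AC50: cells exposed to compound for 48 hours before viability readout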). Particulars: CellTiter-Glo ATP luminescence.
A short description of assay [5]: growth inhibition, single agent or in combination, cell-based, chromothripsis tumors, cisplatin or BGB combos (AID 1671449).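 Also: cells exposed for 96 hours; 0% = vehicle DMSO and 100% = killing by high DMSO.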 Conditions: LFS_MB_P medulloblastoma cells.
Assay [6] can be described thus: growth inhibition, single agent and combos, cell-based, chromothripsis tumors, cisplatin or BGB combos (AID 1671450).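 Also: cells exposed to compound for four days; 0% = vehicle DMSO and 100% = cell killing by high DMSO.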 Particulars: HDN33 neuroblastoma cells, stronger effect = higher value.
The nature of assay [7]: growth inhibition, single agents and combos, LFS_MB_1R, cell-based, cisplatin or BGB combos, synergistic combos for chromothripsis tumors (AID 1671452).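 Also: cells exposed for 96 hours before readout.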 Particulars: LFS_MB_1R medulloblastoma cells, stronger effect = higher value.
Assay [8] is described as follows: growth inhibition, single agents and combos, HTB85, cell-based, BGB or cisplatin IC20 combos, synergistic combos for chromothripsis tumors (AID 1671453).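 Also: cells exposed for 96 hours before readout; 0% = vehicle DMSO and 100% = high DMSO killing control.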 Particulars: HTB85 osteosarcoma cells, drug combinations, stronger effect = higher value.
A short description of assay [9]: growth inhibition, single agents and combos, CRL2098, cell-based, BGB or cisplatin IC20 combos, synergistic combos for chromothripsis tumors (AID 1671454).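 Also: cells exposed for 96 h before readout; 0% = vehicle DMSO and 100% = killing by high DMSO.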 Particulars: CRL2098 osteosarcoma cells, drug combinations, stronger effect = higher value.
Assay [10] is described as follows: growth inhibition, single agents and combos, HD-MB03, cell-based, BGB or cisplatin IC20 combos, synergistic combos for chromothripsis tumors (AID 1671455; in the data active = inhibition above about 83%;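 also: 0% = vehicle DMSO and 100% = high DMSO as cytotoxic control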). Particulars: HD-MB03 medulloblastoma cells, stronger effect = higher value.
A short description of assay [11]: growth inhibition, single agents and combos, UWB1.289, cell-based, BGB or cisplatin combos, synergistic combos for chromothripsis tumors (AID 1671456).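 Also: cells exposed to compound for four days; 0% = vehicle DMSO and 100% = killing by high DMSO.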 Particulars: UWB1.289 ovarian carcinoma cells, stronger effect = higher value.
Assay [12] can be described thus: growth inhibition, single agents and combos, LFS_MB_2R, cell-based, cisplatin combos, synergistic combos for chromothripsis tumors (AID 1671457).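 Also: cells exposed to compound for four days before readout.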 Particulars: LFS_MB_2R medulloblastoma cells, stronger effect = higher value.
Assay [13] is described as follows: growth inhibition, MDA-MB-436, cell-based, BGB or cisplatin combos, synergistic combos for chromothripsis tumors (AID 1671458; call rule not given here;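 also: cells exposed for 96 hours; 0% = vehicle DMSO and 100% = killing by high DMSO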). Conditions: MDA-MB-436 breast carcinoma growth inhibition, drug combinations, stronger effect = higher value.
A short description of assay [14]: UWB1.289_BRCA1 ovarian cancer growth, cell-based, BGB or cisplatin combinations (AID 1671459). Conditions: UWB1.289 BRCA1 ovarian carcinoma, drug combinations, stronger effect = higher value.
A short description of assay [15]: drug combination toxicity in non-malignant astrocytes – cell-based, BGB or cisplatin IC20 combos, cytotoxicity control for chromothriptic childhood tumor combination screen (AID 1671460).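 Also: cells exposed to compounds for 96 hours before viability readout; 0% = vehicle and 100% = killing control.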 Particulars: Human astrocytes, viability inhibition, drug combinations, at 0.5 µM, stronger effect = higher value.
A short description of assay [16]: BT084 cell growth, single and combined drugs, ICGC_MB145, cisplatin and BGB IC40 combos (AID 1671461).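 Also: cells exposed to drugs for 96 hours; 0% = vehicle DMSO and 100% = high DMSO full killing control.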 Particulars: BT084 medulloblastoma cells, drug combinations, stronger effect = higher value.
Assay [17] in a line: RCMB18 cell growth, single agent and combined, cisplatin and BGB IC40 combos (AID 1671462).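 Also: cells exposed to compound for four days.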 Particulars: RCMB18 medulloblastoma cells, stronger effect = higher value.
Assay [18] is described as follows: CRL1545 cell growth, single agent and combined, cisplatin and BGB IC20 combos (AID 1671464).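 Also: cells exposed to compound for 96 hours before readout; 0% = vehicle DMSO and 100% = high DMSO killing control.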 Conditions: CRL1545 osteosarcoma cells, stronger effect = higher value.
[19] abbreviates: measured here: combination with BGB IC40, at 0.05 µM.
Where [20] appears, read: measured here: with BGB IC20 combination, at 0.5 µM.
Where [21] appears, read: measured here: with cisplatin IC20 combination, at 0.5 µM.
Where [22] appears, read: measured here: combination with cisplatin, at 0.5 µM.
Setting [23] is: measured here: combination with cisplatin, at 5 µM.

For orientation: AC50 means the midpoint of the concentration-response curve, whichever way the signal moves. Broadly, the inhibition is the drop in the measured response relative to a control, in per cent.

Where “and” joins values, the source holds several entries; their conditions need not be identical. Equal values may be shown once. Records with an inconclusive call do not appear. Calls of active or inactive are those of the source. Rule as the data show it, unless noted: active = inhibition above about 80%; inactive = the rest.

On to `Oc1ccc(-c2nc(-c3ccc(F)cc3)c(-c3ccncc3)[nH]2)cc1`, for which the survival in assay [1] was 94 (inactive). Also, in assay [2], the liver cell % of control was 85.2% and 83.2% and 90.8%; the parasite % of control was 14.8% (inactive) and 19.2% (inactive) and 29.9% (inactive).
On to `CCCC[C@@H](C=O)NC(=O)[C@H](CC(C)C)NC(=O)OCc1ccccc1`, for which, in [3], the compound was classed as inactive.
For the compound `Nc1nccc(-c2ccc3noc(-c4ccc(Cl)cc4)c3c2)n1`, in [3], the AC50 was 20.9 µM (active).
For the compound `N#C/C(=C\c1ccc(O)c(O)c1)C(=O)NCc1ccccc1`, the survival in [1] is 133 (inactive).
Still for that read-out and setting: the figure for `O=c1cc(N2CCOCC2)oc2c(-c3ccccc3)cccc12` is 83.6 (inactive).
Take `N#CC(=C(/N)Sc1ccccc1N)/C(C#N)=C(\N)Sc1ccccc1N`: the survival in assay [1] is 104 (inactive).
As to `COc1cc(SC)ccc1C(=O)N1CCC(Cc2ccccc2)CC1`, the outcome in assay [4] and in assay [3] was inactive.
For the compound `O=C1c2ccccc2-c2n[nH]c3cccc1c23`, the survival in assay [1] is 97.1 (inactive).
Take `O=C(c1ccc(Nc2nccc(-c3cc4ccccc4s3)n2)cc1)N1CCC(N2CCCC2)CC1`: the AC50 in assay [3] is 7.42 µM (active).
Regarding `O=Nc1c(-c2c(O)[nH]c3ccccc23)[nH]c2ccccc12`, the survival in [1] was 71.6 (inactive).
As to `C[C@@H](N)C1CCC(C(=O)Nc2ccncc2)CC1` (some centres not stated), in assay [3], the compound was called inactive.
With `Cc1ccc(S(=O)(=O)/C=C/C#N)cc1`, the survival in assay [1] is 9.17 (inactive).
`N#C/C(=C(/N)Sc1ccc(N)cc1)c1ccccc1C(F)(F)F`: the result in [3] was inactive.
As to `CC(C)N(CCC(=O)c1ccc2ccccc2c1)Cc1ccccc1`, the AC50 was 7.42 µM (active) in assay [4] and 6.61 µM (active) in [3].
Consider `O=c1ncccn1[C@@H]1O[C@H](CO)[C@@H](O)[C@H]1O`, for which, in assay [3], the compound was classed as inactive. The inhibition in [5] (at 0.5 µM, stronger effect = higher value) was 94.5% (active); in assay [5] (measured here: combination with BGB IC20, at 0.005 µM), -19.6%; in [5] (measured here: combination with BGB IC40, at 0.005 µM), -15.6%; in [5] (setting [19]), -21.7%; in [5] (measured here: combination with cisplatin, at 0.5 µM, stronger effect = higher value), 116%; in assay [5] (measured here: combination with cisplatin, at 5 µM, stronger effect = higher value), -26.6%. In addition, the inhibition in [6] (BGB combo, at 5 µM) was -58.6%; in assay [6] (at 0.5 µM), -38.5% (inactive); in assay [6] (cisplatin combo, at 5 µM) it was -44.1%; in [6] (setting [20]), -41.3%; in assay [6] (setting [21]), -33.1%; in [6] (single agent, at 5 µM), -32.1%. The inhibition in assay [7] (at 0.5 µM) was -27.9% (inactive); in assay [7] (setting [19]), -35.3%; in assay [7] (setting [22]), -51%; in assay [7] (setting [23]) it was -58.9%; in assay [8] (at 0.5 µM) it was -26.7% (inactive); in assay [8] (measured here: with BGB IC20, at 0.5 µM), -35%. Moreover, the inhibition was -20.6% in assay [8] (measured here: with BGB IC20, at 5 µM); -23.7% in assay [8] (measured here: with cisplatin IC20, at 0.5 µM); -31.4% in assay [8] (measured here: with cisplatin IC20, at 5 µM); -19.2% in [8] (single agent, at 5 µM); -74.1% (inactive) in assay [9] (at 0.5 µM); -48.3% in [9] (measured here: combination with BGB at IC20, at 0.5 µM). Also, the inhibition is -120% in assay [9] (measured here: combination with cisplatin at IC20, at 0.5 µM); -21.4% (inactive) in assay [10] (at 0.5 µM); -26.7% in assay [10] (measured here: combo with BGB at IC20, at 0.5 µM); -23% in assay [10] (measured here: combo with cisplatin at IC20, at 0.5 µM); -19.3% (inactive) in assay [11] (at 0.5 µM); 1.76% in [11] (measured here: inhibition with BGB combination, at 0.05 µM). Also, the inhibition in [11] (measured here: inhibition with cisplatin combination, at 0.05 µM) was -40%; in [12] (at 0.5 µM), -6.18% (inactive); in assay [12] (setting [22]) it was -23.5%; in [12] (setting [23]), -12.7%; in assay [13] (at 0.5 µM), -13.6% (inactive); in assay [13] (measured here: BGB combination, at 0.5 µM), -17.7%. Also, the inhibition is -15.1% in assay [13] (measured here: BGB combination, at 5 µM); -10.4% in assay [13] (measured here: cisplatin combination, at 0.5 µM); -7.02% in assay [13] (measured here: cisplatin combination, at 5 µM); -30% in [14] (BGB combination, concentration series, at 5 µM); -19.1% (inactive) in assay [14] (at 0.5 µM); -22.8% in assay [14] (cisplatin combination, concentration series, at 5 µM). Further, the inhibition in [15] was -3.28% (inactive); in assay [15] (measured here: combo with BGB IC20) it was -9.39%; in assay [15] (measured here: combo with cisplatin IC20), 1.77%; in assay [16] (at 0.5 µM), -5.93% (inactive); in assay [16] (cisplatin combination, at 0.5 µM), -27.2%; in [16] (cisplatin combination, at 5 µM), -19.4%. Besides, the inhibition in assay [16] (measured here: BGB IC40 combination 0.05 uM, at 0.05 µM) was -6.16%; in assay [16] (single agent, at 5 µM), -11.2%; in assay [17] (at 0.5 µM), -16.2% (inactive); in assay [17] (cisplatin combo, at 5 µM) it was -19.8%; in [17] (measured here: BGB IC40 combination, at 0.05 µM), 3.99%; in [17] (setting [22]) it was -35.7%. In addition, the inhibition in assay [17] (single agent, at 5 µM) was -29.5%; in assay [18] (at 0.5 µM), -31.3% (inactive); in assay [18] (setting [20]), -27.5%; in assay [18] (setting [21]) it was -35.4%; in assay [18] (single agent, at 0.05 µM), -12.6%; in assay [18] (single agent, at 5 µM), -36.3%.
Consider `Cc1ccccc1C(=O)c1ccc(Nc2ccc(Br)cc2N)cc1Cl`, for which the AC50 in [3] is 18.6 µM (active).
As to `CNC(=O)[C@H]1O[C@@H](n2cnc3c(NCc4cccc(I)c4)nc(Cl)nc32)[C@H](O)[C@@H]1O`, in [4], the AC50 is 18.6 µM (active).
Regarding `Cc1ccc(NC(=O)c2cccc(N(C)C)c2)cc1NC(=O)c1ccc(O)cc1`, the survival in assay [1] was 103 (inactive).

The values above are taken from PubChem BioAssay.
